PubChem BioAssay (Tox21)
Results filed as inconclusive are left out. A call without a number means that no potency is given here. Activity calls are given as the source filed them. Unless noted, calls follow the shape of the dose curve; as a rule, active = well fitted curve in the direction sought with a large enough effect in the repeat runs; inconclusive = weak or mixed curves; inactive = no such curve, though single readings can be large; an effect the other way counts as inactive or inconclusive.

Experiments:
[1] = qHTS assay to identify aromatase inhibitors - cell viability counter screen (AID 743084);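 also: cells stimulated with testosterone during compound exposure; nearly all actives have a fitted effect of over 55% in size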
[2] = qHTS assay to identify small molecule antagonists of the peroxisome proliferator-activated receptor gamma (PPARg) signaling pathway - cell viability counter screen (AID 743194); conditions: Potency: co-treated with 50 nM rosiglitazone; also: nearly all actives have a fitted effect of over 55% in size
In short: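 Viability was measured as CellTiter-Glo luminescence in GeneBLAzer PPARg UAS-bla HEK293H cells. These cells had been exposed 17 h at 37 C to compounds together with rosiglitazone at 50 nM final, with the beta-lactamase readout taken in the same wells.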

[3] = qHTS assay for small molecule agonists of the antioxidant response element (ARE) signaling pathway (AID 743202; active = well fitted activation curve with a large enough effect in the signal ratio in the repeat runs, not every such curve was filed as active; the % refers to the signal ratio; also: potency is read from the fitted curve at half-maximal effect)
In short: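 Beta-lactamase reporter activity, read as fluorescence intensity, reflects ARE/Nrf2 pathway induction in HepG2 cells after 16 h compound exposure at 37 C; substrate loading was 2 h at room temperature.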

[4] = qHTS assay for small molecule agonists of the antioxidant response element (ARE) signaling pathway - cell viability counter screen (AID 743203; calls by dose curve; also: nearly all actives have a fitted effect of over 55% in size)
In short: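 Viability counter screen: CellTiter-Glo luminescence, read after 30 min at room temperature, in ARE-bla HepG2 wells. Compound exposure lasted 16 h at 37C/5% CO2, following a 5 h pre-incubation of the cells after plating.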

[5] = qHTS assay for small molecule activators of the heat shock response signaling pathway (AID 743210; active = well fitted activation curve with a large enough effect in the signal ratio in the repeat runs, with a control signal flat, not every such curve was filed as active; the % refers to the signal ratio;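 also: HeLa cells with beta-lactamase reporter driven by heat shock elements; series mostly up to about 63 µM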)
In short: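 Fluorescence from a cleaved B/G FRET substrate (2.5 h, room temp) reports HSE-driven beta-lactamase in HeLa cells treated 5 h at 37 C with DMSO-dissolved compounds.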

[6] = qHTS assay to identify small molecule agonists of the peroxisome proliferator-activated receptor delta (PPARd) signaling pathway - cell viability counter screen (AID 743211); also: nearly all actives have a fitted effect of over 55% in size
In short: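 Luminescent ATP viability assay (CellTiter-Glo, 30 min RT) in UAS-bla HEK293H cells carrying the PPAR delta reporter construct, 3000 cells/well, after a 17 h compound treatment at 37 C.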

[7] = target: Bile acid receptor (Homo sapiens) (UniProt Q96RI1); test: qHTS assay to identify small molecule agonists of the farnesoid-X-receptor (FXR) signaling pathway (AID 743220; active = well fitted activation curve with a large enough effect in the signal ratio in the repeat runs, not every such curve was filed as active; the % refers to the signal ratio)
In short: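 FXR-UAS-bla HEK 293T cells carrying a UAS-driven beta-lactamase reporter were plated for 5 h at 37C/5% CO2, then exposed to DMSO-dissolved Tox21 10K compounds for 16 h at 37C. A LiveBLAzer B/G FRET substrate was loaded for 2 h at room temperature before fluorescence reading.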

[8] = target: Vitamin D3 receptor (Homo sapiens) (UniProt P11473); test: qHTS assay to identify small molecule agonists of the vitamin D receptor (VDR) signaling pathway (AID 743222; calls by dose curve)
In short: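 Agonist mode, beta-lactamase reporter: fluorescence from LiveBLAzer B/G FRET substrate (2 h, room temperature) read after 16 h compound treatment at 37 C of VDR-bla cells, which were pre-incubated 4 h after seeding.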

[9] = qHTS assay for small molecule activators of the heat shock response signaling pathway - cell viability counter screen (AID 743209); also: nearly all actives have a fitted effect of over 50% in size; also: potency is read from the fitted curve at half-maximal effect
In short: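 Cytotoxicity counter screen run in the same wells as the heat-shock bla reporter assay: HeLa HSE-bla cells, 5 h compound exposure at 37 C, viability read by CellTiter-Glo luminescence.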

[10] = target: Peroxisome proliferator-activated receptor delta (Homo sapiens) (UniProt Q03181); test: qHTS assay to identify small molecule agonists of the peroxisome proliferator-activated receptor delta (PPARd) signaling pathway (AID 743212; calls by dose curve;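 also: HEK293H cells with PPARd UAS beta-lactamase reporter GeneBLAzer system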)
In short: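 Steps: seed PPARd-bla HEK293H cells; incubate 5 h, 37 C, 5% CO2; add compounds in DMSO; incubate, 37 C; add LiveBLAzer B/G FRET substrate; hold 2 h at room temperature; measure fluorescence.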

[11] = qHTS assay to identify small molecule antagonists of the peroxisome proliferator-activated receptor delta (PPARd) signaling pathway - cell viability counter screen (AID 743213); also: nearly all actives have a fitted effect of over 50% in size
In short: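 Same-well viability: cells pre-incubated 5 h, dosed with compound plus 300 nM L165041, kept 17 h at 37 C, FRET substrate 2 h RT, then CellTiter-Glo 30 min RT and luminescence.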

[12] = target: Peroxisome proliferator-activated receptor delta (Homo sapiens) (UniProt Q03181); test: qHTS assay to identify small molecule antagonists of the peroxisome proliferator-activated receptor delta (PPARd) signaling pathway (AID 743215; active = well fitted inhibition curve with a large enough effect in the signal ratio in the repeat runs, not every such curve was filed as active; the % refers to the signal ratio;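 also: cells stimulated with agonist L165041 at 300 nM final during compound exposure; series mostly up to about 62 µM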)
In short: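 Agonist L165041 (300 nM final) added with compound to PPARd-bla HEK293H UAS-bla reporter cells; 17 h incubation at 37 C. Read-out: LiveBLAzer FRET substrate, 2 h at room temperature, fluorescence intensity.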

[13] = target: Bile acid receptor (Homo sapiens) (UniProt Q96RI1); test: qHTS assay to identify small molecule antagonists of the farnesoid-X-receptor (FXR) signaling pathway (AID 743217; active = well fitted inhibition curve with a large enough effect in the signal ratio in the repeat runs, not every such curve was filed as active; the % refers to the signal ratio)
In short: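 Antagonist mode: chenodeoxycholic acid at 50 uM final stimulates a UAS-driven beta-lactamase reporter in HEK 293T FXR-bla cells during 16 h, 37C compound exposure. Read-out is FRET substrate fluorescence after 2 h at room temperature.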

[14] = qHTS assay to identify small molecule agonists of the farnesoid-X-receptor (FXR) signaling pathway - cell viability counter screen (AID 743218); also: nearly all actives have a fitted effect of over 45% in size; also: potency is read from the fitted curve at half-maximal effect
In short: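 Viability counter screen in the same wells: CellTiter-Glo luminescence, 30 min room-temperature incubation, measured after the beta-lactamase read. Cells were GeneBLAzer FXR-UAS-bla HEK 293T, compound-treated 16 h at 37C.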

[15] = qHTS assay to identify small molecule antagonists of the farnesoid-X-receptor (FXR) signaling pathway - cell viability counter screen (AID 743221; active = well fitted cell-killing curve with a large enough effect in the repeat runs, not every such curve was filed as active; also: nearly all actives have a fitted effect of over 50% in size)
In short: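 In GeneBLAzer FXR-UAS-bla HEK 293T cells stimulated with 50 uM chenodeoxycholic acid (final), compounds acted for 16 h at 37 C. Viability was assessed afterwards by CellTiter-Glo luminescence.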

[16] = target: Aryl hydrocarbon receptor (Homo sapiens) (UniProt P35869); test: qHTS assay to identify small molecule that activate the aryl hydrocarbon receptor (AhR) signaling pathway (AID 743085);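 also: HG2L7.5c1 human HepG2 liver cells with stably integrated DRE-driven firefly reporter; series mostly up to about 70 µM; nearly all actives have a fitted effect of over 15% in size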
In short: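 24 h compound exposure, 37C, HepG2-derived HG2L7.5c1 cells with DRE-responsive luciferase. Readouts: fluorescence viability, then luminescence at room temperature after 30 min.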

[17] = qHTS assay to identify small molecule that activate the aryl hydrocarbon receptor (AhR) signaling pathway - cell viability counter screen (AID 743086);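 also: HepG2 liver cells carrying the AhR DRE luciferase reporter; series mostly up to about 70 µM; nearly all actives have a fitted effect of over 45% in size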
In short: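 Cytotoxicity counter screen: CellTiter-Fluor signal (30 min, 37 C) in 4000 HepG2 cells/well carrying the DRE-luciferase reporter, following 24 h compound exposure at 37 C.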

[18] = target: Peroxisome proliferator-activated receptor gamma (Homo sapiens) (UniProt P37231); test: qHTS assay to identify small molecule antagonists of the peroxisome proliferator-activated receptor gamma (PPARg) signaling pathway (AID 743191; calls by dose curve; also: series mostly up to about 63 µM; nearly all actives have a fitted effect of over 30% in size)
In short: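 Beta-lactamase reporter under UAS control in HEK293H PPARg-bla cells; compound treatment 17 h at 37C. Read-out: fluorescence intensity after 1 h room-temperature incubation with LiveBLAzer B/G FRET substrate.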

[19] = target: Vitamin D3 receptor (Homo sapiens) (UniProt P11473); test: qHTS assay to identify small molecule antagonists of the vitamin D receptor (VDR) signaling pathway (AID 743223; active = well fitted inhibition curve with a large enough effect in the signal ratio in the repeat runs, not every such curve was filed as active; the % refers to the signal ratio)
In short: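 Agonist 1alpha,25-dihydroxyvitamin D3 (3 nM in well) was added with each compound to VDR-bla cells preincubated 4 h. Cells stood 16 h at 37C, then FRET substrate 2 h at room temperature; fluorescence intensity recorded.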

[20] = target: Peroxisome proliferator-activated receptor gamma (Homo sapiens) (UniProt P37231); test: qHTS assay to identify small molecule agonists of the peroxisome proliferator-activated receptor gamma (PPARg) signaling pathway (AID 743094; active = well fitted activation curve with a large enough effect in the signal ratio in the repeat runs, not every such curve was filed as active; the % refers to the signal ratio)
In short: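 Agonist activity was taken from a beta-lactamase reporter (FRET substrate, 1 h at room temperature) in HEK293H cells carrying a PPARg UAS-bla construct. Compounds in DMSO were incubated 17 h at 37C after a 5 h cell pre-incubation.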

Sequence of Peroxisome proliferator-activated receptor gamma (Homo sapiens) (P37231 whole entry, looked up): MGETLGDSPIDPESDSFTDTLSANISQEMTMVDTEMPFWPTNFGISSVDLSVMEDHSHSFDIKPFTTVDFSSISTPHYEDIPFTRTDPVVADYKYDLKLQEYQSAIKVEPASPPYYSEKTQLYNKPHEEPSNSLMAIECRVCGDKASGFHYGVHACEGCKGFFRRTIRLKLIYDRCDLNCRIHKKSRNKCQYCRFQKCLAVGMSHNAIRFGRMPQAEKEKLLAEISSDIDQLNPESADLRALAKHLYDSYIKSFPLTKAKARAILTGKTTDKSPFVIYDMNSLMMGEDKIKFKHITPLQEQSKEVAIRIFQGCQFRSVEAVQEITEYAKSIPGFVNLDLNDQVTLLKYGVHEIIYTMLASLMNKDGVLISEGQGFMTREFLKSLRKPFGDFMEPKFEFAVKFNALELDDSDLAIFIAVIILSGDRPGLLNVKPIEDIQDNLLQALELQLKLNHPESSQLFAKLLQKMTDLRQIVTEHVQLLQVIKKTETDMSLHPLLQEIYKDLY
Sequence of Bile acid receptor (Homo sapiens) (Q96RI1 whole entry, looked up): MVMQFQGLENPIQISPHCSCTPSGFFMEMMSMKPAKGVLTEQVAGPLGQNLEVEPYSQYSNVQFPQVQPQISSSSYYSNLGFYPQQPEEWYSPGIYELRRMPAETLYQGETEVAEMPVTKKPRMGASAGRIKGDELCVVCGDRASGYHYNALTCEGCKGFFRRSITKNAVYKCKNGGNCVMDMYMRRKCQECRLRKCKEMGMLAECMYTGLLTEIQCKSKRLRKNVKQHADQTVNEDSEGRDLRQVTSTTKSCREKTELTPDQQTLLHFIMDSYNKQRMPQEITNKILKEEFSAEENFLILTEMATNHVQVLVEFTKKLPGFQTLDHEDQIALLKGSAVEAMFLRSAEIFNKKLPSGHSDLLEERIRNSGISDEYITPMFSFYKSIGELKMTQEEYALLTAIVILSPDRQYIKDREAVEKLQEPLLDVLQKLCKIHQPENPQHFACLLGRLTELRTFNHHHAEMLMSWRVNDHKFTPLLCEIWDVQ
Sequence of Vitamin D3 receptor (Homo sapiens) (P11473 whole entry, looked up): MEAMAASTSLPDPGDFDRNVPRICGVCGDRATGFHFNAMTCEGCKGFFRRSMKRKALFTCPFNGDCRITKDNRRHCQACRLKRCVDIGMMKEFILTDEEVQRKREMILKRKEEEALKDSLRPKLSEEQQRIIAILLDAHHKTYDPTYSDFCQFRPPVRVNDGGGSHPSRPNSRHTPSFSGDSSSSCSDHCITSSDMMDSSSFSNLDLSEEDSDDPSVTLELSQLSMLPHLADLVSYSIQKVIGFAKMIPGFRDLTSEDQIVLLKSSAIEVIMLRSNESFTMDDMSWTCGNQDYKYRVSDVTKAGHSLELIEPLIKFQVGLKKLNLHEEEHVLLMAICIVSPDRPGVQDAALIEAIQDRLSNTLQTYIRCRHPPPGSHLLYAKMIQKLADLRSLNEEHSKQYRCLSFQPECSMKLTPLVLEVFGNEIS
Sequence of Peroxisome proliferator-activated receptor delta (Homo sapiens) (Q03181 whole entry, looked up): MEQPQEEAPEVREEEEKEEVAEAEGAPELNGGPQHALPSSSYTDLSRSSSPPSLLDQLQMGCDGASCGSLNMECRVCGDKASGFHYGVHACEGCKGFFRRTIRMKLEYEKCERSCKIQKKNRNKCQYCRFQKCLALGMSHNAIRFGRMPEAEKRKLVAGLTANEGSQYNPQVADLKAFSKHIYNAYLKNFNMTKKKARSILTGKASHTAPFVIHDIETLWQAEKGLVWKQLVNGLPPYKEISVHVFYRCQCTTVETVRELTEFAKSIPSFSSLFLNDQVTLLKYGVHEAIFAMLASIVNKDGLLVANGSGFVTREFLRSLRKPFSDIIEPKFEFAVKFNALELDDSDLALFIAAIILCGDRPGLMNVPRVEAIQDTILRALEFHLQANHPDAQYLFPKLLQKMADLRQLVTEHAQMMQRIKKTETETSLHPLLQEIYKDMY
Sequence of Aryl hydrocarbon receptor (Homo sapiens) (P35869 whole entry, looked up): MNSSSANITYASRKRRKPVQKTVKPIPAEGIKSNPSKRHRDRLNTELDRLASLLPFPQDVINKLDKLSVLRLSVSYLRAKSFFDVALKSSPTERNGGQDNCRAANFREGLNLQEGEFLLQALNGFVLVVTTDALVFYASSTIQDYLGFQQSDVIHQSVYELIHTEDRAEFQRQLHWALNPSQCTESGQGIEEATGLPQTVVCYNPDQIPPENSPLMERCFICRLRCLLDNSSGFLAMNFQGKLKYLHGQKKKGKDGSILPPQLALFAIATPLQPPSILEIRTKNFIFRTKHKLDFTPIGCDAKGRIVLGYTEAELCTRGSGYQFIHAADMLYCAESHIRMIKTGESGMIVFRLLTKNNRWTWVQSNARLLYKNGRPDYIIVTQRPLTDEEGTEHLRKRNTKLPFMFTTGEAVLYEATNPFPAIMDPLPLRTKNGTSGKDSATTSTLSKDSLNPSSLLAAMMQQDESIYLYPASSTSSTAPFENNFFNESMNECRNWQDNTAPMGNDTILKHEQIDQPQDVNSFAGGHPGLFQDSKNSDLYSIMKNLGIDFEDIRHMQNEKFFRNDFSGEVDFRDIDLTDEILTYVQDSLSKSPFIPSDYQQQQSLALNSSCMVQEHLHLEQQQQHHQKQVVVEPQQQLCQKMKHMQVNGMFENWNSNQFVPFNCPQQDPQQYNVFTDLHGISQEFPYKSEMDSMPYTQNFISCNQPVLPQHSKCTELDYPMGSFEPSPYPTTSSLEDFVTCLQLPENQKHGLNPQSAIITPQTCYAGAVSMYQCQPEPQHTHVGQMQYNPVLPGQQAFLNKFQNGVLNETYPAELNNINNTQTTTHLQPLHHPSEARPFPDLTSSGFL

## COc1ccc(-c2ccccc2)cc1NNC(=O)OC(C)C
[1]
  Potency: inactive
[2]
  Potency: inactive
[3]
  Potency: 16 µM (active)
[4]
  Potency: inactive
[5]
  outcome: inactive
[6]
  Potency: inactive
[7]
  outcome: inactive
[8]
  outcome: inactive

## Sc1ccccc1Cl
[2]
  Potency: inactive
[3]
  Potency: inactive
[4]
  Potency: inactive
[9]
  Potency: inactive
[5]
  outcome: inactive
[6]
  Potency: inactive
[10]
  outcome: inactive
[11]
  Potency: inactive
[12]
  Potency: inactive
[13]
  Potency: inactive
[14]
  Potency: inactive
[7]
  outcome: inactive
[15]
  Potency: inactive
[8]
  outcome: inactive

## C[C@]12CC[C@H]3[C@@H](CCC4=CC(=O)CC[C@@H]43)[C@@H]1CC[C@@H]2OC(=O)CCC1CCCCC1
[2]
  Potency: inactive
[4]
  Potency: inactive
[9]
  Potency: inactive
[5]
  outcome: inactive
[6]
  Potency: inactive
[10]
  outcome: inactive
[15]
  Potency: inactive
[8]
  outcome: inactive

## Clc1cc(C(Cl)(Cl)Cl)cnc1Cl
[16]
  Potency: inactive
[17]
  Potency: inactive
[18]
  Potency: inactive
[2]
  Potency: inactive
[9]
  Potency: 49 µM (active)
[6]
  Potency: inactive
[11]
  Potency: inactive
[12]
  Potency: inactive
[13]
  Potency: inactive
[14]
  Potency: inactive
[7]
  outcome: inactive
[15]
  Potency: inactive
[8]
  outcome: inactive
[19]
  outcome: inactive

## CO[C@@H]1[C@H](OC(=O)NC(=O)CCl)CC[C@]2(CO2)[C@H]1[C@@]1(C)O[C@@H]1CC=C(C)C
[17]
  Potency: inactive
[2]
  Potency: inactive
[4]
  Potency: inactive
[6]
  Potency: inactive
[12]
  Potency: inactive
[14]
  Potency: 0.0021 µM (active)
[15]
  Potency: inactive

## O=C(O)C(F)(F)C(F)(F)C(F)(F)C(F)(F)C(F)(F)C(F)(F)C(F)(F)C(F)(F)C(F)(F)F
[17]
  Potency: inactive
[20]
  Potency: inactive
[2]
  Potency: inactive
[3]
  Potency: 24.3 µM (active)
[9]
  Potency: inactive
[5]
  outcome: inactive
[10]
  outcome: inactive
[11]
  Potency: inactive
[14]
  Potency: inactive

## O=C(CBr)Nc1ccc(Cl)cc1C(=O)c1ccccc1F
[18]
  Potency: inactive
[2]
  Potency: inactive
[3]
  Potency: 23.7 µM (active)
[4]
  Potency: inactive
[9]
  Potency: inactive
[5]
  outcome: inactive
[10]
  outcome: inactive
[11]
  Potency: inactive
[15]
  Potency: inactive
[8]
  outcome: inactive
[19]
  outcome: inactive

## Cl/C=C\C[N+]12CN3CN(CN(C3)C1)C2
[17]
  Potency: inactive
[4]
  Potency: inactive
[9]
  Potency: inactive
[5]
  outcome: inactive
[11]
  Potency: inactive
[13]
  Potency: inactive
[14]
  Potency: inactive
[7]
  outcome: inactive
[15]
  Potency: inactive
[8]
  outcome: inactive
[19]
  outcome: inactive

## C=CC(=O)OCCCCO
[17]
  Potency: inactive
[20]
  Potency: inactive
[18]
  Potency: inactive
[2]
  Potency: inactive
[3]
  Potency: 3.86 µM (active)
[4]
  Potency: inactive
[6]
  Potency: inactive
[11]
  Potency: inactive
[13]
  Potency: inactive
[14]
  Potency: inactive
[7]
  outcome: inactive
[15]
  Potency: inactive

## O=C(Nc1ccccc1)Nc1ccnc(Cl)c1
[9]
  Potency: inactive
[5]
  outcome: inactive
[6]
  Potency: inactive
[10]
  outcome: inactive
[11]
  Potency: inactive
[14]
  Potency: inactive
[7]
  outcome: inactive
[15]
  Potency: inactive
[8]
  outcome: inactive

## O=S1OC[C@@H]2[C@H](CO1)[C@]1(Cl)C(Cl)=C(Cl)[C@@]2(Cl)C1(Cl)Cl (stereo not given in full)
[17]
  Potency: inactive
[18]
  Potency: inactive
[11]
  Potency: inactive
[13]
  Potency: inactive
[15]
  Potency: inactive
[8]
  outcome: inactive

## CCCCc1c(C)nc(NCC)nc1OS(=O)(=O)N(C)C
[2]
  Potency: inactive
[3]
  Potency: 27.3 µM (active)
[4]
  Potency: inactive
[9]
  Potency: inactive
[5]
  outcome: inactive
[10]
  outcome: inactive
[11]
  Potency: inactive
[12]
  Potency: inactive
[15]
  Potency: inactive
[8]
  outcome: inactive
[19]
  outcome: inactive

## CC1CC(CC2CCC(N)C(C)C2)CCC1N (stereo not given)
[16]
  Potency: inactive
[20]
  Potency: inactive
[2]
  Potency: inactive
[4]
  Potency: inactive
[9]
  Potency: inactive
[5]
  outcome: inactive
[6]
  Potency: inactive
[10]
  outcome: inactive
[12]
  Potency: inactive
[8]
  outcome: inactive

## O=S(=O)(O)C(F)(F)C(F)(F)C(F)(F)C(F)(F)F
[16]
  Potency: inactive
[20]
  Potency: inactive
[4]
  Potency: inactive
[5]
  outcome: inactive
[6]
  Potency: inactive
